Screening results: PubChem, National Center for Advancing Translational Sciences (NCATS)
KCNH2 3.1 block = KCNH2 3.1 (human) potassium channel inhibition | U2OS KCNH2 3.1, thallium flux FluxOr; active compounds read low | activity change, % (tested at about 1.8 µM) | 340,000 compounds, 0.95% hits;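 active = maximum activity change below -70%; inconclusive = maximum activity change from -70% to -50%; inactive = maximum activity change above -50%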;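 note: thallium influx rate constant from kinetic fluorescence after stimulation buffer; % is set by controls: 0 for no effect and ±100 for the full control effect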
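Virally transduced U2OS (3.1 isoform, 4 h infection in dark at RT) → overnight 37 C → FluxOr + Red40 in HBSS/HEPES, 45 min → stimulation buffer, 2 min kinetic read → rate constant vs DMSO controls.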
hERG WT inh = inhibitors of human wildtype KCNH2 potassium channel. Q12809. U2OS, BacMam KCNH2, thallium flux FluxOr; active compounds read low. activity change, % at 1.84 µM. 340,000 compounds, 0.37% hits;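 active = maximum activity change below -70%; inconclusive = maximum activity change between -70% and -50%; inactive = maximum activity change above -50%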; note: % is set by controls: 0 for no effect and ±100 for the full control effect
Target sequence (Q12809 whole entry, looked up): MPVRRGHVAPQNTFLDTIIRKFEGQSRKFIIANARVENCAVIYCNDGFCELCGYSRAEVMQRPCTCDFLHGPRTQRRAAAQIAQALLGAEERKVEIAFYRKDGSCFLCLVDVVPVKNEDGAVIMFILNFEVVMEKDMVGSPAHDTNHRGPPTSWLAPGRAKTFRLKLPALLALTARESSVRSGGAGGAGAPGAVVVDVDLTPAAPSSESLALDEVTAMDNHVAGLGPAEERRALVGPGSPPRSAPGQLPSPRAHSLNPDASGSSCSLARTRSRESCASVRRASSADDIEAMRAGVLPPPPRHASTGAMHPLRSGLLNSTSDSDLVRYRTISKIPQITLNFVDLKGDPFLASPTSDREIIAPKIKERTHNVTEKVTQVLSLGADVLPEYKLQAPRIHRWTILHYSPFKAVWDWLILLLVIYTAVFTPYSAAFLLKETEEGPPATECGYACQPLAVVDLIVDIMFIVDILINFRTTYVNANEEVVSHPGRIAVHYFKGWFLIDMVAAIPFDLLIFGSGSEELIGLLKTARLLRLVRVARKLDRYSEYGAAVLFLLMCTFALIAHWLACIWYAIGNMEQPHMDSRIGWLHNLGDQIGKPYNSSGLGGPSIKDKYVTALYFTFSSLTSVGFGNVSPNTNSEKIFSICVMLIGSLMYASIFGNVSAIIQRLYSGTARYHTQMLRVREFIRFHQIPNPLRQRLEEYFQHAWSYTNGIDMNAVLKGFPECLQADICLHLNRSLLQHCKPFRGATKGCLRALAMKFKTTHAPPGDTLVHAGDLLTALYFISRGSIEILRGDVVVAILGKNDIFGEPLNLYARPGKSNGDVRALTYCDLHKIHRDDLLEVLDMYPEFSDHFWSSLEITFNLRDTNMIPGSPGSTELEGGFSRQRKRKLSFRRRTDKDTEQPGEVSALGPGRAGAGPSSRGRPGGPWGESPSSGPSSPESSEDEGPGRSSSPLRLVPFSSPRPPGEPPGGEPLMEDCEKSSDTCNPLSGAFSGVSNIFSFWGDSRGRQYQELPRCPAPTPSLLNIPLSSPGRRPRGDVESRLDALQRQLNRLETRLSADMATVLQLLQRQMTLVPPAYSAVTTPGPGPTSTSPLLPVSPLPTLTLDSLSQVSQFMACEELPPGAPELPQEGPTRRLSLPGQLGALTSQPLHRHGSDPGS
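U2OS cells transduced with wild-type KCNH2 virus are loaded with FluxOr dye for 45 min, and thallium flux is measured in kinetic reads before and after stimulation buffer. Rate constants are normalized to DMSO controls.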
pAkt inh = Akt phosphorylation inhibition; AID 651550; 360,000 compounds, 0.32% hits; Neuro2A IGF-stimulated pAkt S473 HTRF, 20 min; active compounds read low; activity change, % for hits at 50 µM; in the data active = activity change below about -80%; inconclusive = mostly about -51% to -80%; note: % is set by controls: 0 for no effect and ±100 for the full control effect
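Neuro2A cells in DMEM with 0.5% FBS, overnight at 37 deg C, given compound at single 50 µM final, then IGF (6 nM final) for 20 min at 37 deg C. Lysed; phospho-Akt Ser473 by HTRF after 24 h, 665/615 ratio.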
gsp antag = gsp mutant antagonism. gsp-mutant cells, cAMP HTRF, 30 min. 340,000 compounds, 0.4% hits. Potency, µM (highest dose often 76.9 µM), for the others: top-dose activity change, negative = inhibition, most hits filed as inhibitors; calls by dose curve; cell line not stated here;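 note: intracellular cAMP measured with PDE inhibitor Ro 20-1724 present during compound exposure; potency is the fitted concentration of half-maximal effect; % is set by controls: 0 for no effect and ±100 for the full control effect; nearly all actives have a fitted effect of over 65% in size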
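G418-selected cells were plated in DMEM/10% FBS for 16-24 h at 37C, then treated with compounds plus the PDE inhibitor […] (300 uM solution added) for 30 min at 37C. Intracellular cAMP was measured by HTRF after 30 min lysis at room temperature.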
gsp agonist = gsp mutant agonism; Potency, µM (doses to about 76.9 µM), without a hit: top-dose activation (cAMP increase), most hits filed as activators; 340,000 compounds, 0.13% hits; gsp mutant cells, cAMP HTRF, 30 min; active = well fitted activation curve with a large enough effect; inconclusive = small, poorly fitted or top-dose-only effect, or another doubt; inactive = no such curve, though single readings can be large or run the other way; cell line not stated here;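 note: phosphodiesterase inhibitor Ro 20-1724 added with compounds to block cAMP breakdown; potency is the fitted concentration of half-maximal effect; nearly all actives have a fitted effect of over 60% in size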
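Cells in DMEM/10% FBS with G418 were pretreated with compounds in DMSO plus […] (300 uM stock) for 30 min at 37C. cAMP was measured by HTRF (cAMP-d2 plus anti-cAMP antibody-K) after 30 min at room temperature.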
GRP78 ERSR act = inducers of ER stress response in human glioma cells | U87-MG GRP78 promoter luciferase reporter, 16 h | Potency, µM, inactives show at the highest dose activation, usual class: activators | 420,000 compounds, 0.02% hits; active = well fitted activation curve with a large enough effect; inconclusive = small, poorly fitted or top-dose-only effect; inactive = no such curve, though single readings can be large or run the other way; note: potency is the fitted concentration of half-maximal effect; series mostly up to about 76 µM; % of control where 0% means no effect; nearly all actives have a fitted effect of over 35% in size
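Stably transfected U87-MG human glioma cells carrying a GRP78-based luminescent sensor were seeded at 1000 cells/well, pin-dosed with compounds and incubated 16 h. Luciferase reagent was then added, and end-point luminescence was read after 10 min at room temperature.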
Starred values were filed as active, the others as inactive; i = inactive; u = inconclusive; x = no result shown; [ ] = another dose, or the depositor's remark. The list is not random: actives were taken first. Their share in the collection is about 1.6%.

SMILES | KCNH2 3.1 block | hERG WT inh | pAkt inh | gsp antag | gsp agonist | GRP78 ERSR act
C=CC(C)(C)c1[nH]c2ccccc2c1C1=C(O)C(=O)C(c2c[nH]c3c(CC=C(C)C)cccc23)=C(O)C1=O | x | x | x | x | x | -2%
COc1ccc2cc(CNCc3ccccc3Cl)c(N3CCCC(CO)C3)nc2c1 (stereo not given) | x | x | x | x | x | -7%
Cc1cccc2c(N3CCCC3)nc(CNS(=O)(=O)c3ccccc3Cl)nc12 | x | x | x | x | x | -5%
O=C(O)c1nc(NCCc2ccccc2)ncc1Cl | -180* | -113* | i | 7% | 10% | -4%
CCN(CC(=O)Nc1ccc(OC)cc1)C(=O)Cc1cccs1 | -152* | 0 | i | 8% | -8%[15.4 µM] | 2%
C=CCn1c(SCC(=O)NC2CCS(=O)(=O)C2)nnc1-c1ccc(Cl)cc1 (stereo not given) | -7 | 9 | i | 11% | -2%[15.4 µM] | -3%
CC(C)Oc1ccc(OCCCN2CCCCCC2)cc1 | -37 | 12 | i | 1% | -5% | -5%
O=[N+]([O-])c1ccc(Cl)c(S(=O)(=O)Nc2ccc(-c3ccc(N4CCOCC4)nn3)cc2)c1 | -5 | 9 | i | u | 2% | 2%
COc1cc2c(cc1OC)C(C)N(CCc1ccc(Cl)cc1)CC2 (stereo not given) | -84* | -12 | i | -5% | -7%[15.4 µM] | -6%
COc1cccc2[nH]c3c(N4CCCCC4)ncnc3c12 | 7 | 5 | i | -12% | 21% | 7%
O=[N+]([O-])c1ccc(N/N=C\c2cccnc2)nc1 | -95* | x | i | 8% | 3% | -2%
CCOc1ccc2nc(N3CCCC3C(=O)N3CCC(c4nc5ccccc5o4)CC3)nc(C)c2c1 (stereo not given) | x | x | x | x | x | -2%
O=C1c2ccccc2NC(c2ccc(Cl)cc2Cl)N1O (stereo not given) | 2 | -7 | -132%* | -9% | -47% | -2%
COc1ccccc1N1CCN(CCCC(=O)c2ccc(F)cc2)CC1 | -70* | 45 | i | -2% | x | -5%
Cc1nc(C)n(CC(=O)N2CCOc3ccc(CN4CCN(C)C[C@@H]4c4ccccc4)cc3C2)n1 | x | x | x | x | x | -4%
CCc1ccc(N2CC(C(=O)OCC(=O)Nc3cc(C)on3)CC2=O)cc1 (stereo not given) | 3 | 1 | -89%* | -16% | 0% | -1%
Cc1nc(NC(=O)CSc2nnnn2C)sc1C | 14 | -18 | i | 10% | -59% | 9%
O=c1c(Cl)c(Nc2cccc(Cl)c2)cnn1-c1nc2ccccc2s1 | -106* | -10 | i | -26% | 0%[15.4 µM] | -4%
O=C(NCCCCNC(=O)C1CCCC1)C1CCCC1 | 4 | -265* | i | -3% | -58% | -3%
COc1cc2oc3ccccc3c2cc1N(CC(=O)N(C)C)S(=O)(=O)c1ccccc1 | -84* | 17 | i | u | 3% | -5%
C=CCSc1nnc(C2CCCN(Cc3ccccc3O)C2)n1C (stereo not given) | x | x | x | x | x | -2%
Cc1ccc(-n2ncc3c(NCc4cccnc4)ncnc32)cc1C | -7 | 5 | i | -7% | 33% | 3%
CCOC(=O)CN1C(=O)N[C@@H](c2ccccc2)[C@@H](C(=O)OC)[C@H]1C | 12 | 6 | i | 10% | -1% | 4%
COCCC1CCCCN1Cc1nc(N2CCCC2)c2cc(OC)c(OC)cc2n1 (stereo not given) | x | x | x | x | x | -1%
Cc1nc2cc(NC(=O)[C@@H]3C[C@@H](Sc4ccccn4)CN3Cc3cccc(F)c3)ccc2s1 | x | x | x | x | x | -4%
SMILES | KCNH2 3.1 block | hERG WT inh | pAkt inh | gsp antag | gsp agonist | GRP78 ERSR act
COc1cc(/C=C2/SC(=O)NC2=O)ccc1Oc1ccc([N+](=O)[O-])cc1[N+](=O)[O-] | -2 | -14 | i | 25µM* | u | -1%
CC(C)CC1C(=O)N(Cc2cn(CCC3OCCCO3)nn2)CCS(=O)(=O)N1Cc1ccc(-c2ccccc2)cc1 (stereo not given) | -9 | -6 | i | x | -54% | -6%
O=C(O)CCc1nc2ccccc2[nH]1 | x | x | x | x | x | -4%
O=C(Cn1nnc(-c2ccc(F)cc2)n1)N1CCCCC1 | 3 | -8 | i | 9% | 0% | -3%
COc1ccccc1OCC(=O)c1[nH]c(C)c(C(C)=O)c1C | -9 | 2 | i | 25µM* | 2% | -6%
CC[C@H]1OC(=O)[C@H](C)C(=O)[C@H](C)[C@@H](OC2O[C@H](C)C[C@H](N(C)C)[C@@H]2O)[C@@](C)(OC)C[C@@H](C)C(=O)[C@@H](C)C2N(CCCCn3cnc(-c4cccnc4)c3)C(=O)O[C@@]21C (stereo not given in full) | x | x | x | x | x | -5%
CCc1c(C(=O)Nc2cc(C)cc(C)c2)[nH]c(C)c1C(C)=O | -14 | -7 | i | 35µM* | -7% | 0%
COc1ccc(Cl)cc1-c1n[nH]c(=S)o1 | -2 | -9 | i | -1% | 14µM* | -1%
CC(=O)Nc1cc(C(=O)N2CCCC2)ccc1Sc1ccc(C)cc1 | -19 | -15 | i | 20µM* | 17% | 1%
CC(=O)Nc1cc(C(=O)N2CCCC2)ccc1Sc1ccc(Cl)cc1 | -30 | -9 | i | 11µM* | 18% | -1%
S=c1[nH]nc(C2CC2)n1Cc1ccco1 | 7 | -323* | i | 1% | -2% | -1%
COc1ccc(OCCn2c(C)nc3ccccc32)cc1 | 1 | -1 | i | x | -9% | 0%
Cc1ccc(Sc2cc(C(=O)NCCN(C)C)c3ccccc3n2)cc1 | -96* | 6 | i | 19% | 0% | -2%
CSc1nc2ccccc2n1CC(=O)Nc1cc(C(F)(F)F)ccc1N1CCOCC1 | -9 | -9 | -120%* | -12% | -20% | -6%
O=C(C[n+]1ccccc1Br)c1ccc2c(c1)CCCC2 | x | x | x | x | x | -1%
CSc1ccccc1NC(=O)c1c(Br)cnn1C | 3 | -5 | -122%* | 7% | -17% | -2%
N#C/C(=C\c1ccccc1Br)C(=O)NC1CC1 | -195* | 0 | i | 0% | 21% | 2%
CSc1nccc(-c2cc(Cl)c3c(c2)CC(CNC(=O)c2nonc2C)O3)n1 (stereo not given) | x | x | x | x | x | -3%
CCCOC(=O)c1ccc(NC(=O)C2CCCO2)cc1 (stereo not given) | 9 | 1 | -119%* | 16% | u | 0%
CS(=O)(=O)c1ccc(Cl)c(NC(=O)CN2CCN(S(=O)(=O)/C=C/c3ccccc3)CC2)c1 | -84* | 26 | i | -14% | -21% | -1%
NC(=O)c1ccsc1NC(=O)CSc1ccccc1F | -8 | 1 | i | 4% | -46% | 5%
Cc1cccc(-n2ncc3c(NCc4cccnc4)ncnc32)c1 | -102* | -13 | i | -14% | 5% | 2%
